# Source: PubChem (National Center for Advancing Translational Sciences (NCATS))
# HT1080 IDH1KD tx – HT-1080 IDH1 knockdown cell toxicity (counter line); HT-1080 IDH1 knockdown viability, ATP luminescence, 48 h; Potency, µM (doses to about 46.1 µM), hits mostly cytotoxic; hit rate 2% among 360,000
#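 CellTiter-Glo luminescence after 48 h compound exposure at 37 degrees C of IDH1-knockdown HT-1080 cells in 5% FBS RPMI. %Activity scaled between DMSO wells and cell-free media wells, with curves fitted and assigned curve classes.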
# DT40 TDP1 no CPT – qHTS for Inhibitors of human tyrosyl-DNA phosphodiesterase 1 (TDP1): qHTS in cells in absence of CPT. DT40 Tdp1-/- hTDP1 cells, no CPT, ATP luminescence, 48 h. Potency, µM (doses to about 46.2 µM), most hits filed as inhibitors. hit rate 15% among 420,000; further: nearly all actives have a fitted effect of over 55% in size
#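 Growth of hTDP1-complemented DT40 Tdp1-knockout cells is measured by ATP luminescence after at least 48 hr compound exposure at 37 °C, with DMSO substituting for the 20 nM CPT used in the parallel screen.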
# HepG2 tox – kills HepG2 cells in TGF-b inhibitor counter-screen. HepG2 CAGA-GFP viability, ATP luminescence, 18 h. hit rate 0.76% among 410,000. Potency, µM (highest dose often 46.1 µM), hits mostly cytotoxic
#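 CellTiter-Glo luminescence gave cytotoxicity after 18 hours at 37 degrees C. The cells were HepG2 CAGA-GFP in 1% FBS DMEM, stimulated with 500 pg/mL TGF-beta after compound addition. %Activity was normalised to no-cell wells (complete cell-killing) and DMSO (no toxicity), and curves were fitted and classified.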
# TDP1 cell CPT – DT40-hTDP1 cell growth loss with CPT; Potency, µM (top dose mostly 46.2 µM), actives largely listed as inhibitors; hit rate 12% among 420,000; chicken DT40 Tdp1-/-;hTDP1 cells + 20 nM CPT, ATP luminescence, 48 h; further: nearly all actives have a fitted effect of over 55% in size
#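 Cell growth measured by CellTiter-Glo luminescence after a minimum 48 h, 37 C compound exposure with 20 nM CPT in Tdp1-knockout DT40 cells stably expressing hTDP1, seeded 400/well; qHTS titration format.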
# HT1080NT lethal – kills 2HG-producing HT-1080-NT fibrosarcoma cells | hit rate 1.6% among 360,000 | Potency, µM (doses to about 46.1 µM), usual class: cytotoxic | HT-1080-NT fibrosarcoma viability, CellTiter-Glo ATP luminescence, 48 h | AID 686970;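 further: NT is the 2HG producing partner of a matched IDH1 knockdown line; nearly all actives have a fitted effect of over 55% in size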
#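 Viability of the 2HG-overproducing fibrosarcoma line after 48 hours of compound exposure at 37 degrees C was determined by luminescence with CellTiter-Glo, and concentration-effect curves were then fitted and categorized.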
# TGFb SMAD3 inh – TGF-b pathway inhibition. HepG2 CAGA-GFP TGF-b/SMAD3 reporter, GFP fluorescence, 18 h; TGF-beta stimulated, 500 pg/mL final. Potency, µM (titrated, usually from 46.1 µM), usual class: inhibitors. hit rate 1.2% among 410,000; further: nearly all actives have a fitted effect of over 65% in size
#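 Inhibition of TGF-beta-driven CAGA-GFP reporter expression in HEPG2 cells is measured by cellular GFP fluorescence after 18 h stimulation with 500 pg/mL recombinant TGF-beta in 1% FBS medium at 37 degrees C.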
# Hits are given with their value; i = inactive; ? = inconclusive; nt = no result given; ! = not confirmed by another sample; [ ] = another dose, or the depositor's remark. An excerpt weighted towards active compounds, which were near 17% of everything screened. The call rests on the fitted dose curve; in most records, active means well fitted curve in the direction sought with a large enough effect; inconclusive means small, poorly fitted or top-dose-only effect, or another doubt; inactive means no such curve, though single readings can be large; an effect the other way counts as inactive or inconclusive.
SMILES,HT1080 IDH1KD tx,DT40 TDP1 no CPT,HepG2 tox,TDP1 cell CPT,HT1080NT lethal,TGFb SMAD3 inh
O=C(c1c[nH]c(C(=O)C(Cl)(Cl)Cl)c1)c1ccccc1Cl,i,?,i,?,i,i
Fc1ccc(-c2nc3c(-c4ccc(F)cc4)cnn3cc2CCN2CCOCC2)cc1,i,?,i,i,i,i
COC(=O)C1=C(c2ccccc2)C[C@@H]2CC[C@H]1N2C(=O)N1CCC(C)CC1,i,15µM,i,?,i,i
CCc1ccc(CNC(=O)C2CCN(C(=O)c3ccc(-n4c(C)cc5ccccc54)s3)CC2)cc1,nt,18µM,i,10µM,nt,?
CN1CC=C(/C=C/c2ccc(-c3ccccc3)cc2)CC1,i,12µM,11µM,15µM,i,?
C/C(=N\Nc1ccccc1)c1c(O)n(Cc2ccccc2)c(=O)[nH]c1=O,?,?,i,14.6µM,?,i
CC(C)=CC1C(C(=O)OCN2C(=O)C3=C(CCCC3)C2=O)C1(C)C (configuration not stated),nt,i,nt,i,nt,nt
CC(C)[C@H](CN(N=O)[C@@H](Cc1ccccc1)CN(C)N=O)N(CCc1ccccc1)N=O,i,23µM,i,23µM,?,i
O=C(NC1C=CS(=O)(=O)C1)c1sc2ccccc2c1Cl (configuration not stated),11µM,23µM,i,?,16µM,i
CCOC(=O)c1cccc(C2=C(CNC(=O)c3ocnc3C)[C@H]3CC[C@@H](C2)N3Cc2ccccc2)c1,i,?,i,i,i,i
COC(=O)C1=C(c2cccc(C#N)c2)C[C@@H]2CC[C@H]1N2C(=O)NC(C)C,i,i,i,i,i,?
Cc1ccc(C(=O)Nc2c(C(=O)Nc3ccc(C)c(C)c3)sc3nc(C)cc(C)c23)cc1,nt,18.4µM,i,?,nt,i
COCC(=O)N(c1c(C)cccc1C)C(C)C(=O)OC (configuration not stated),nt,?,nt,i,nt,nt
C[C@]12CC[C@H](O)C[C@H]1CC[C@@H]1[C@@H]2CC[C@]2(C)[C@@H](C3=CC(=O)OC3)CC[C@]12O,0.26µM,12µM,i,?,0.52µM,?
Cc1cc(C)cc(Nc2nc3ccc(C)cc3n3cnnc23)c1,i,?,i,i,i,i
Cc1nc(-c2ccc(-c3ccc(C(=O)N4CCc5cc6c(cc54)C4(CCN(C)CC4)CO6)cc3)c(C)c2)no1,nt,6µM,nt,7.5µM,nt,nt
COC(=O)C1=C(c2ccc(F)cc2F)C[C@@H]2CC[C@H]1N2C(=O)N1CCC(C)CC1,i,10µM,i,16µM,i,i
COc1ccc2c(c1)C(NC(C)=O)CCc1cc(OC)c(OC)c(OC)c1-2 (configuration not stated),?,0.018µM,i,0.0082µM,0.0058µM,i
O=C(O)c1cccc2nc3ccccc3nc12,i,?,i,?,i,?
NC(C(=O)O)c1cc(=O)[nH]o1 (configuration not stated),i,i,i,i,i,i
COC(=O)C(O)(c1ccc(N(C)C)cc1)C(F)(F)F (configuration not stated),i,i,i,i,i,i
CC(=O)OC1CCC2(C)C(=CC(=O)C3C2CCC2(C)C(OC(C)=O)CCC32)C1 (configuration not stated),i,?,i,?,i,i
CC1([N+](=O)[O-])COP(=O)(NC2CCCC2)OC1 (configuration not stated),i,i,i,i,i,i
CSCCC(c1nnnn1C1CCCC1)N1CCC2(CC1)C(=O)NCN2c1ccccc1 (configuration not stated),i,?,i,?,i,i
N#Cc1ccc2nc(-c3ccc(CN4CCC(n5c(=O)[nH]c6ccccc65)CC4)cc3)c(-c3ccccc3)nc2c1,?,9.2µM,nt,5.8µM,?,nt
SMILES,HT1080 IDH1KD tx,DT40 TDP1 no CPT,HepG2 tox,TDP1 cell CPT,HT1080NT lethal,TGFb SMAD3 inh
CCCCn1c(O)c(C=NC2CCCCC2N)c(=O)[nH]c1=O (configuration not stated),i,i,i,?,i,i
COc1ccc(NC(=O)N2CCC3(CC2)OCCO3)cc1,i,i,i,?,i,i
CCCNC(=O)c1c(N)n(Cc2ccc3c(c2)OCO3)c2nc3ccccc3nc12,i,i,i,i,i,?
CCOc1cc2c(cc1OCC)-n1cccc1C(c1ccc(OC)c(OC)c1)NC2 (configuration not stated),i,?,i,?,i,?
CCOC(=O)c1cc2c(cn1)[nH]c1ccccc12,i,18.4µM!,i,?,i,i
CC(C)NC(=O)N1CC[C@@]2(CCCNC2)C1,nt,i,nt,i,nt,nt
OCC12CO[C@@H]3c4ccccc4[C@H](OC1)N32 (some centres not stated),i,i,i,i,i,i
Cc1cc(NC(=O)CSc2nc3c(c(=O)n2-c2ccc(Cl)cc2)SCC3)no1,i,i,i,i,?,i
Cc1ccc2c(Cl)cc(Cl)c(O)c2n1,8.2µM,3.3µM!,i,2.9µM!,i,13µM
Cc1ncc(CN2CCCC(C(=O)c3cccc(OC(C)C)c3)C2)s1 (configuration not stated),i,?,i,?,i,i
CCCNC(=O)c1cnn2c(C)c(Cc3c(C)cc(C)cc3C)c(C)nc12,nt,1.8µM,i,3.7µM,nt,?
CN(CCc1ccccc1)C(=O)c1ccc(NC(=O)Cc2cccc([N+](=O)[O-])c2)cc1,i,?,i,?,i,?
Cc1[nH]c2ccccc2c1C(=O)CN1CC=C(c2ccccc2)CC1,i,?,i,16µM,i,i
COc1ccc(CC2(CCc3ccncc3)C(=O)NC(=O)NC2=O)cc1,i,i,i,i,i,i
COc1c(C)cc(C(=O)C2CCCN(Cc3cnc(C)s3)C2)cc1C (configuration not stated),i,25.9µM,i,?,i,i
O=C(Cc1ccccc1)N1CCN(Cc2cccnc2)CC1,i,i,i,i,i,i
C[C@@H](C(=O)OC1C[C@H]2CC[C@@H](C1)N2C)c1ccc(Br)cc1 (some centres not stated),nt,27µM,nt,30µM,nt,nt
